# GLP1R inv ag = acts as inverse agonist at human GLP-1 receptor. 410,000 compounds, 1.6% hits. AID 624417. HEK293 GLP-1R CRE-luciferase, luminescence, 24 h; GLP-1R form is constitutively active. Potency, µM (top dose mostly 38.3 µM), inactives show top-dose activity change, negative = inhibition, usual class: inhibitors; also: % is scaled to controls: 0 for no effect and ±100 for the full control effect; nearly all actives have a fitted effect of over 55% in size
#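 Inverse agonists were sought by their lowering of basal cAMP reporter luciferase output in HEK293 cells stably carrying constitutively active human GLP-1R, after 24 h compound treatment.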
# GLP1R cytotox = cytotoxicity in counter-screen for GLP-1R inverse agonists | Potency, µM (titrated, usually from 38.3 µM), for the others: top-dose activity change, negative = inhibition, hits mostly inhibitors | HEK293 cAMP-luciferase reporter cells, luminescence, 24 h | 410,000 compounds, 0.13% hits;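 also: loss of luciferase light is scored as toxicity; % is scaled to controls: 0 for no effect and ±100 for the full control effect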
#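 To flag toxic compounds, the library was rerun on cells for 24 hr at 37 deg C and 5% CO2. Viability-linked luminescence was captured 12 min after adding luciferase detection reagent.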
# PTHR1 ag = PTHR1 (human) receptor agonism | Q03431 | HEK293 GP2 PTHR1 cells, GloSensor cAMP luminescence, 1 h | Potency, µM (series often up to 115 µM), for inactives: at the highest dose activation, actives largely listed as activators | 410,000 compounds, 0.075% hits | AID 743266; also: nearly all actives have a fitted effect of over 55% in size
# Target sequence (Q03431 whole entry, looked up): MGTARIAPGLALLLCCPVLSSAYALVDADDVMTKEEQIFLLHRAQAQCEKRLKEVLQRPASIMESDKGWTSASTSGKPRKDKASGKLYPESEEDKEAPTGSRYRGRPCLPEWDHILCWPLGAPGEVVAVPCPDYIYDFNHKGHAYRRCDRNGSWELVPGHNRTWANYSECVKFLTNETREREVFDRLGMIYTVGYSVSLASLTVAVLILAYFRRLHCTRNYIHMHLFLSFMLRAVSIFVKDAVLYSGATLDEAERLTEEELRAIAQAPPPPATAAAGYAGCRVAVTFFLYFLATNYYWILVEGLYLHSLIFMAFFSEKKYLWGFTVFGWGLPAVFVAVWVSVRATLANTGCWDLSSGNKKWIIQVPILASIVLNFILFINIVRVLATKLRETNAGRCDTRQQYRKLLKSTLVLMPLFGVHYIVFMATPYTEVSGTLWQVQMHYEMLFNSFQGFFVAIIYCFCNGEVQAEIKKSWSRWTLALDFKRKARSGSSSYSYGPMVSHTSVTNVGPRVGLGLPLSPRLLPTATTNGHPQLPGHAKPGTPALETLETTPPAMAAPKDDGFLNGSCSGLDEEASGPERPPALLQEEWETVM
#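 HEK-293-derived GP2 cells expressing PTHR1 and a GloSensor cAMP reporter, 3,000/well, plated overnight, given luciferin plus IBMX (each 0.5 mM as added) for 1 h at 37 °C, then compound for 1 h at 37 °C. Luminescence was read after 15 min at room temperature.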
# GLP1R ag = GLP-1 receptor (human) agonism | P43220 | HEK293 GLP-1R CRE-luciferase, luminescence, 4-6 h; cells express a hypersensitive GLP-1R form | Potency, µM (titrated, usually from 45.6 µM), for inactives: at the highest dose activation, actives largely listed as activators | 380,000 compounds, 0.007% hits | AID 624172; also: % of control where 0% means no effect
# The depositor's hits bear a star; i = inactive; ? = inconclusive; nt = no result given; [ ] = remark or other dose. Rows were chosen to be rich in hits. Some 1.7% of all compounds tested hit in one or more screens of this group. Calls follow the shape of the dose curve; as a rule, active = well fitted curve in the direction sought with a large enough effect; inconclusive = small, poorly fitted or top-dose-only effect, or another doubt; inactive = no such curve, though single readings can be large; an effect the other way counts as inactive or inconclusive. Potency is read from the fitted curve at half-maximal effect.
SMILES,GLP1R inv ag,GLP1R cytotox,PTHR1 ag,GLP1R ag
COc1ccc(CC(=O)NCc2nn(-c3ccccc3)nc2C)cc1OC,12%,10%,i,-2%
COCCN(C(=O)c1ccccc1F)c1nc(-c2ccc(OC)cc2)cs1,10µM*,15%,-18%,19%
Cc1cc(C)c(NC(=O)C(=O)NCC(c2cccnc2)N2CCN(Cc3ccccc3)CC2)c(C)c1 (configuration not stated),3%,3%,-14%,nt
Cc1cccc(C)c1OCC(=O)N/N=C/c1cccnc1,-29%,13µM*,-12%,10%
NC(N)=N/N=C/c1cccc(Cl)c1Cl,10µM*,?,-8%,0%
Cn1cccc1C(=O)OCC(=O)N1CCc2ccccc2C1,-23%,2%,-9%,?
Cc1ccc(CNC(=O)C(C)n2nc(C)c3sc4ccccc4c3c2=O)cc1 (configuration not stated),-10%,-8%,45µM*,nt
Cc1cc(C)c(S(=O)(=O)N2CCCCC2)cc1N(C)S(=O)(=O)c1ccc(Cl)cc1,13µM*,-8%,-15%,-3%
COc1ccccc1NC(=O)C(C)OC(=O)c1cccc(-n2cnnn2)c1 (configuration not stated),39%,3%,i,24%
O=C(CSc1ccc(Br)cc1)Nc1cccc(S(=O)(=O)N2CCOCC2)c1,?,2%,-19%,6%
Cc1ccccc1NC(=S)NC(=O)c1cc(-c2ccccc2)nc2ccccc12,7.9µM*,0%,-3%[57.5 µM],-7%
Cc1ccc(-c2nc3ncccc3o2)cc1NC(=O)c1ccccc1Br,8%,5%,-23%,nt
CCOC(=O)c1c(NC(=O)CNC2CCCCC2)sc(C)c1C,4µM*,27%,-17%,20%
COc1ccc(-c2sc3ccc(OC)cc3c2-c2ccc(OCCN3CCOCC3)cc2)cc1,10µM*,8%,-2%,-2%
O=C(NNC(=O)C1CCCCC1)C(=O)NC1CCCCC1,-20%,3%,-6%[57.5 µM],-1%
CN(CC(=O)NC(=O)NCc1ccccc1)CC(=O)Nc1ccc(Cl)c(C(F)(F)F)c1,7.9µM*,-25%,-49%,8%
COc1ccc(/C=N/N2CCOCC2)cc1Cn1nc(C)c([N+](=O)[O-])c1C,-17%,-2%,-19%,2%
CC(CNC(=O)C1CCN(Cc2cc3ccccc3n2Cc2ccccc2)CC1)c1ccccc1 (configuration not stated),10µM*,-3%,-20%,nt
O=S(=O)(NC(=S)NC1CCCCC1)c1ccc(Br)cc1,-28%,5%,i,0%
CCCC(CC)Sc1nc2c([nH]1)c(=S)n(C)c(=O)n2C (configuration not stated),?,0.89µM*,-32%,3%
Cn1c(C(=O)N2CCN(c3nc4ccccc4s3)CC2)cc2sccc21,0%,3%,i,-12%
Cc1cc(-c2ccccc2)n(-c2ccccc2)n1,-23%,1%,-10%,11%
COc1ccc(N(CC(=O)NC2CC3CCC2C3)S(=O)(=O)c2ccc(C)cc2)cc1 (configuration not stated),10µM*,-6%,-14%,0%
C=CC[C@@H](CC(=O)N(CCO)Cc1ccccc1)C(=O)N[C@H](COC(=O)[C@@H](CC=C)Cc1ccc(F)cc1)C(C)(C)C,?,?,-18%,1%
CCN1CCN(C(=O)c2ccc(-c3nc4ccccc4s3)s2)CC1,?,12%,-52%,20%
SMILES,GLP1R inv ag,GLP1R cytotox,PTHR1 ag,GLP1R ag
COc1ccc(C2c3ccc4ccccc4c3Oc3ncn(CCCN(C)C)c(=N)c32)cc1 (configuration not stated),4.5µM*,?,i,21%
COc1cc(OC)cc(C(=O)NCCOC23CC4CC(CC(C4)C2)C3)c1,10µM*,1%,i,6%
CCCCn1c(N)c(N(CCOC)C(=O)CN(C)CC(=O)Nc2ccc(Cl)c(Cl)c2)c(=O)[nH]c1=O,?,-7%,50µM*,-3%
C=CCC[C@@H](Cc1ccc(F)cc1)C(=O)OC[C@@H](NC(=O)[C@@H](CC=C)CC(=O)N[C@@H](CO)Cc1ccccc1)C(C)(C)C,10µM*,-22%,-23%,-2%
O=S(=O)(Nc1nc2ccc(S(=O)(=O)N3CCCC3)cc2s1)c1ccc(F)cc1,-7%,5%,0%,0%
CNS(=O)(=O)c1ccc2c(c1)C(=O)c1cc(S(=O)(=O)NC)ccc1CC2,nt,nt,i,-3%
O=C(c1ccc2[nH]c3c(c2c1)CCCC3)N1CCN(c2ccc(F)cc2)CC1,?,-1%[1.53 µM],i,-5%
COc1ccc(-c2cc(C(F)(F)F)nc(SCCC(=O)Nc3ccc(F)cc3F)n2)cc1,11%,1%,-96%,4%
O=C(NCc1ccccc1)c1cccc(COc2ccc3c(c2)CCC3)c1,4.5µM*,-5%,-7%,-2%
CCCNC(=O)C1(C)CCCN(Cc2ccccc2-c2ccccc2)C1 (configuration not stated),-16%,-2%,-10%,14%
CCN1/C(=C/c2ccc3ccccc3[n+]2CCCS(=O)(=O)[O-])C=Cc2cc(C)ccc21,?,?,1%,-1%
CCCCCNC(=O)C(CCc1ccccc1)n1c(=O)c(-c2cc3ccccc3[nH]2)nc2ccccc21 (configuration not stated),3.5µM*,388%,i,nt
CCOc1ccc(Nc2nc(NCC3CCCO3)c3ccccc3n2)cc1 (configuration not stated),3.5µM*,?,-29%,2%
Cc1ccc(S(=O)(=O)CCC(=O)Nc2ccc(OC(F)(F)F)cc2)cc1,-23%,-5%,i,nt
O=C(C1CCN(S(=O)(=O)c2ccccc2F)CC1)N1CCCC1,11%,-1%,3%,3%
CCc1ccccc1N(CC)C(=O)c1cc2c(s1)-c1ccccc1OC2,10µM*,-3%,i,-1%
Cc1ccc(C(c2nnnn2Cc2ccccc2)N2CCN(Cc3ccccc3)CC2)cc1 (configuration not stated),10µM*,-25%,i,-9%
CC1CCN(S(=O)(=O)c2ccc3c(ccc(=O)n3CC(=O)NCc3ccccc3Cl)c2)CC1,0%,0%,-12%,-5%
C/C(=N\Nc1nc2ccccc2nc1C)c1ccccc1O,?,-51%,i,7%
c1ccc(-c2csc3ncn4nnnc4c23)cc1,9%,-8%,i,-3%
CCc1nc2ccccc2n1CCCCOc1ccc(C)cc1,10µM*,8%,-31%,nt
CCc1cccc(CC)c1NC(=S)NCCc1c(C)[nH]c2ccccc12,10µM*,?,-14%,3%
Clc1cccc(-n2ncc3c(NC4CCCCCC4)ncnc32)c1,10µM*,-32%,-37%,nt
CCCSc1cc(N2CCCC2)nc(-c2ccccc2)n1,0%,18%,i,-4%
CCN(CC)CCSc1nc2c([nH]1)c(=S)n(C)c(=O)n2C,?,5.6µM*,-7%,1%
CC(C)(C)CC(C)(C)NCC(O)COc1c(F)cc(Br)cc1F (configuration not stated),10µM*,-5%,-12%,-20%
COCCNC(=S)NCc1ccc2[nH]c3c(c2c1)CCCC3,?,4%,i,-2%

# Screens: PubChem BioAssay, National Center for Advancing Translational Sciences (NCATS)
